Experiment [1] is described as follows: Caspase-3/7 induction in CHO-K1 cells by small molecules, qHTS assay (AID 1346980). Note: nearly all actives have a fitted effect of over 15% in size. The procedure, abridged:
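Luminescent Caspase-Glo 3/7 read (30min, room temperature) quantified apoptosis induction. Cells were wild-type CHO-K1, treated with compound for 17hr at 37 C and 5% CO2.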

Experiment [2] is described as follows: Caspase-3/7 induction in HepG2 cells by small molecules, qHTS cell viability counter screen (AID 1346981). Note: series mostly up to about 92 µM; nearly all actives have a fitted effect of over 30% in size. The procedure, abridged: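 HepG2, WT, 2,000 cells/well; 5 hr pre-incubation 37 C/5% CO2; compound pin-transferred from DMSO; 16 hr exposure; CellTiter-Fluor, 1 hr; fluorescence read.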
In general terms: Quantitative high-throughput screening tests each substance at several concentrations.

Experiment [3] addresses Nuclear receptor subfamily 1 group I member 2 (Homo sapiens) (UniProt O75469). The experiment in a line: Human pregnane X receptor (PXR) small molecule agonists, qHTS assay (AID 1346982). Note: nearly all actives have a fitted effect of over 35% in size. Note: potency is the fitted concentration of half-maximal effect. The procedure, abridged:
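Luciferase signal from ONE-Glo (30 min, room temperature) measured activation of hPXR-driven CYP3A4 reporter expression in PXR-Luc HepG2 cells treated with compounds for 24 hr at 37 C.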

The target of experiment [4] is Acetylcholinesterase (Homo sapiens) (UniProt P22303). Kind of experiment: Acetylcholinesterase (AChE) small molecule antagonists: enzyme-based qHTS assay (AID 1347397; calls by dose curve; note: nearly all actives have a fitted effect of over 55% in size; note: potency is the fitted concentration of half-maximal effect). The conditions noted are these: Potency: AChE enzyme activity inhibition. Put shortly: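 Absorbance-based detection of thiocholine with DTNB served as the read-out. Recombinant human AChE was exposed to compound for 30 min at RT before a 10 min RT incubation with acetylthiocholine.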
Sequence of Acetylcholinesterase (Homo sapiens) (P22303 whole entry, looked up): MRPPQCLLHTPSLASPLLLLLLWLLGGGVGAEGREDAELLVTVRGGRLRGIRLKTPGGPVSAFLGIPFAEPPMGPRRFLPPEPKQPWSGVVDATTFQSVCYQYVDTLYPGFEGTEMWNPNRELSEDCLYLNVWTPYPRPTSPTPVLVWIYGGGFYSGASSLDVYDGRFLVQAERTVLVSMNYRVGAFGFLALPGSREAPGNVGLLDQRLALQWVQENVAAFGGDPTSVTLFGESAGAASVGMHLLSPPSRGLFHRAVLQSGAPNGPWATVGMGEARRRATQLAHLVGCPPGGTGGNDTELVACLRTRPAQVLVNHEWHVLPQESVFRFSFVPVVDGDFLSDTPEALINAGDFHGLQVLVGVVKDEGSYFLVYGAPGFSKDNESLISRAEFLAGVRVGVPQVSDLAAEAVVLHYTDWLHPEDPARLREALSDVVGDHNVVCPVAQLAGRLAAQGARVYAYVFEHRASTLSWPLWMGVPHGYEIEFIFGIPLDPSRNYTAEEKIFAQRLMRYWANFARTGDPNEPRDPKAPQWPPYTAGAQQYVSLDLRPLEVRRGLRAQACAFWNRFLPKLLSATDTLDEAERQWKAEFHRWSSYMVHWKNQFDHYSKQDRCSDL

For experiment [5] the target is unchanged. The experiment in a line: Acetylcholinesterase (AChE) small molecule antagonists: fluorescence cell-based qHTS assay (AID 1347398; calls by dose curve; note: nearly all actives have a fitted effect of over 50% in size; note: potency is the fitted concentration of half-maximal effect). The conditions noted are these: Potency: AChE activity. Put shortly: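 Fluorimetric cell-based assay: intact SH-SY5Y cells, 30 min compound preincubation at 37 C, acetylthiocholine substrate with thiol probe Thiolite Green, 40 min RT development, fluorescence 490/520 nm.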

Experiment [6] shares this target. The experiment in a line: Acetylcholinesterase (AChE) small molecule antagonists: enzyme-based qHTS assay with human liver microsomes (AID 1347399; calls by dose curve; note: nearly all actives have a fitted effect of over 60% in size; note: potency is the fitted concentration of half-maximal effect). The conditions noted are these: Potency: qHTS inhibition. Put shortly: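 Recombinant human AChE (50 mU/mL in the enzyme mix) and human liver microsomes (0.25 mg/mL final) were preincubated with compound and NADPH (0.25 mg/mL final) for 30 min at 37 C. Acetylthiocholine/DTNB was then added; thiocholine was read colorimetrically after 10 min at room temperature.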

Experiment [7] concerns the target Cytochrome P450 2D6 (Homo sapiens) (UniProt P10635). The experiment in a line: Cytochrome P450 Family 2 Subfamily D Member 6 (CYP2D6) small molecule antagonists: luciferase reporter qHTS assay (AID 1671196). Note: nearly all actives have a fitted effect of over 50% in size. Note: potency is the fitted concentration of half-maximal effect. The procedure, abridged: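 Read-out is luminescence from luciferin formed by CYP2D6 turnover of a proluciferin substrate, recorded as relative luminescence units. Reactions ran 1 h at room temperature after NADPH regeneration solution was added.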

Experiment [8] has as its target Cytochrome P450 2C19 (Homo sapiens) (UniProt P33261). Kind of experiment: Cytochrome P450 Family 2 Subfamily C Member 19 (CYP2C19) small molecule antagonists: luciferase reporter qHTS assay (AID 1671197). Note: nearly all actives have a fitted effect of over 65% in size. Note: potency is the fitted concentration of half-maximal effect. The procedure, abridged: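 Quantitative high-throughput screen of the Tox21 library using CYP2C19 with proluciferin substrate. Reaction: NADPH regeneration, 37C, 1 h, after 10 min compound preincubation at room temperature. Readout: luminescence.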
On the technique in general: In a reporter assay the amount or activity of a reporter protein is the signal.

The target in experiment [9] is Cytochrome P450 1A2 (Homo sapiens) (UniProt P05177). Kind of experiment: Cytochrome P450 Family 1 Subfamily A Member 2 (CYP1A2) small molecule antagonists: luciferase reporter qHTS assay (AID 1671199). Note: nearly all actives have a fitted effect of over 50% in size. Note: potency is the fitted concentration of half-maximal effect. Put shortly: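 P450-Glo CYP1A2, 1536-well qHTS: enzyme/proluciferin substrate + cpd (DMSO), 10 min RT; NADPH regen, 1 h RT; detection reagent, 20 min; luminescence, RLU.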
Sequence of Cytochrome P450 1A2 (Homo sapiens) (P05177 whole entry, looked up): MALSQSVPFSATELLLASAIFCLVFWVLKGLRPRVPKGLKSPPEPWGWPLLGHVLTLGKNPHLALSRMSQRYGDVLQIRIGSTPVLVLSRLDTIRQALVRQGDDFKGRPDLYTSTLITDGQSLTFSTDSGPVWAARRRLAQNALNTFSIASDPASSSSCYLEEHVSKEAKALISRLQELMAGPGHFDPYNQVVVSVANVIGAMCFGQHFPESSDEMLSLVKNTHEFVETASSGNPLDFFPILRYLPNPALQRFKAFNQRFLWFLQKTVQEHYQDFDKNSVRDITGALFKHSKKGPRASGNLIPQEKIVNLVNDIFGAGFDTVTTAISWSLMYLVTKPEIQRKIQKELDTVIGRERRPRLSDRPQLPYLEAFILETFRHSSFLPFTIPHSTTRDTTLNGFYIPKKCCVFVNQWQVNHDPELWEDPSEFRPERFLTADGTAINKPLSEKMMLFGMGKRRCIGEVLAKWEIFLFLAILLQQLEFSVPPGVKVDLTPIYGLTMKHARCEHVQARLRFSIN

In experiment [10] the target is Voltage-gated inwardly rectifying potassium channel KCNH2 (Homo sapiens) (UniProt Q12809). Kind of experiment: Human Ether-a-go-go-Related Gene (hERG) channel small molecule antagonists: fluorescence cell-based qHTS assay (AID 1671200).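 Note: hERG-expressing U2OS cells given a thallium stimulus after FluxOR II dye loading; series mostly up to about 77 µM; nearly all actives have a fitted effect of over 50% in size.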 Put shortly: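 Channel function was assessed by thallium flux. Cells seeded the previous day and kept at 37 C took up FluxOR II dye over 1 h in the dark at room temperature, then sat another 10 min before stimulation.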
Sequence of Voltage-gated inwardly rectifying potassium channel KCNH2 (Homo sapiens) (Q12809 whole entry, looked up): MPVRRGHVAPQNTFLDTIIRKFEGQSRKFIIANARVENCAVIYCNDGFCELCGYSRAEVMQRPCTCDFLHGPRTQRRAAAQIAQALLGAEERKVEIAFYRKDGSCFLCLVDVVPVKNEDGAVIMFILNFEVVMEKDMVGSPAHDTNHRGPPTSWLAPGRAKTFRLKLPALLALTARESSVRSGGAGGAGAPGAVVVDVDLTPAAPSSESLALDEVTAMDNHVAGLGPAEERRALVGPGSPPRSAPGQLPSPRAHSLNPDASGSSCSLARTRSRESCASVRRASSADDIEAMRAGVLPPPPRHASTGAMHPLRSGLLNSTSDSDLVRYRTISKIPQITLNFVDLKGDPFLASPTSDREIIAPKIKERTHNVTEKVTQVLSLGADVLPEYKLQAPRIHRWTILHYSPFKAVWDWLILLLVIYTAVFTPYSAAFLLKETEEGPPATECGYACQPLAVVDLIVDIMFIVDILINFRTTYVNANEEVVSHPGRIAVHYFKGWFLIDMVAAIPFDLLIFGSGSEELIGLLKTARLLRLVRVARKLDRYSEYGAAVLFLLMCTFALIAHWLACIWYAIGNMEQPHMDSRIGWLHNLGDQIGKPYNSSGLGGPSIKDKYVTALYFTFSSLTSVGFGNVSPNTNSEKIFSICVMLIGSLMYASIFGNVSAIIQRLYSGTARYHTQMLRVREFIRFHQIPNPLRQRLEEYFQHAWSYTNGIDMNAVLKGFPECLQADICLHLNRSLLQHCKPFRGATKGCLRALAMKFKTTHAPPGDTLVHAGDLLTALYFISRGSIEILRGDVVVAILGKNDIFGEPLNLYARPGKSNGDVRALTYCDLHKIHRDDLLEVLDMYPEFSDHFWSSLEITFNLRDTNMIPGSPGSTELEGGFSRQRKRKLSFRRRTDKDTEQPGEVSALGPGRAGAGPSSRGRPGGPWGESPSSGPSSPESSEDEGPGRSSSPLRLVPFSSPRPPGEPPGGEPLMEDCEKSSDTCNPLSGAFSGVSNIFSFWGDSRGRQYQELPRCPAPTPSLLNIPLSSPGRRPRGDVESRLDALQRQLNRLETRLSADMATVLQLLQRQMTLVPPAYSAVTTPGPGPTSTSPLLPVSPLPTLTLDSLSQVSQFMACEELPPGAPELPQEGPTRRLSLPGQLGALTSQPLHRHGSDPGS

Experiment [11] can be described thus: Caspase-3/7 induction in CHO-K1 cells by small molecules, qHTS cell viability counter screen (AID 1346979). Note: nearly all actives have a fitted effect of over 35% in size. Note: potency is the fitted concentration of half-maximal effect. Put shortly:
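Cells (CHO-K1, wild type) are plated at 1,500 per well and incubated 5hr. Test compounds in DMSO are then pinned in, followed by 16hr at 37C and 5% CO2. Viability is read by CellTiter-Fluor fluorescence after 1hr.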

Experiment [12] addresses Cytochrome P450 2C9 (Homo sapiens) (UniProt P11712). Kind of experiment: Cytochrome P450 Family 2 Subfamily C Member 9 (CYP2C9) small molecule antagonists: luciferase reporter qHTS assay (AID 1671198). Note: nearly all actives have a fitted effect of over 50% in size. Note: potency is the fitted concentration of half-maximal effect. Put shortly: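 Enzyme-substrate mix preincubated with compound 10 min at room temperature; reaction started with NADPH regeneration solution, 1 h 37C. Luminescent luciferin product read after 20 min detection reagent.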

Experiment [13] addresses Cytochrome P450 3A4 (Homo sapiens) (UniProt P08684). Kind of experiment: Cytochrome P450 Family 3 Subfamily A Member 4 (CYP3A4) small molecule antagonists: luciferase reporter qHTS assay (AID 1671201). Note: nearly all actives have a fitted effect of over 50% in size. Note: potency is the fitted concentration of half-maximal effect. Put shortly: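 Compounds in DMSO were pin-transferred onto CYP3A4 enzyme-substrate mix and held 10 min at room temperature. NADPH regenerating solution started the reaction for 1 h; luciferin detection reagent stopped it, and luminescence was read after 20 min.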

In experiment [14] the target is Acetylcholinesterase (Homo sapiens) (UniProt P22303). Kind of experiment: Acetylcholinesterase (AChE) small molecule antagonists: colormetric cell-based qHTS assay (AID 1347395; calls by dose curve; note: nearly all actives have a fitted effect of over 30% in size). Put shortly:
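Colorimetric read-out: DTNB detects thiocholine released when cellular AChE in SH-SY5Y cells hydrolyses acetylthiocholine. Cells attached overnight, received compound for 30 min at 37 C, then substrate mix for 90 min at 37 C.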

The target in experiment [15] is Nuclear receptor subfamily 1 group I member 2 (Rattus norvegicus) (UniProt Q9R1A7). Kind of experiment: Rat pregnane X receptor (rPXR) activation by small molecules, qHTS assay (AID 1346983). Note: nearly all actives have a fitted effect of over 20% in size. The conditions noted are these: rPXR luciferase reporter cells, One-Glo luminescence, 24 h; stronger effect = higher value. Put shortly: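 Luminescent readout (One-Glo luciferase, 30 min room temperature) followed 24 hr compound treatment at 37 C of rPXR cells plated 2,000 per well and preincubated 5hr; qHTS format with compounds delivered in DMSO.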

In experiment [16] the target is Nuclear receptor subfamily 1 group I member 2 (Homo sapiens) (UniProt O75469). The experiment in a line: CYP3A4 induction through human pregnane X receptor (PXR) by small molecules, qHTS assay (AID 1346984). Note: nearly all actives have a fitted effect of over 40% in size. The procedure, abridged: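 Luminescence readout: luciferase signal after One-Glo (30 min, room temperature), following 3 h at 37C with 3uM final Luciferin-IPA P450 substrate. Cells were DPX-2 (HepG2, PXR/CYP3A4-luc co-transfected) dosed for 24 h.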
Sequence of Nuclear receptor subfamily 1 group I member 2 (Homo sapiens) (O75469 whole entry, looked up): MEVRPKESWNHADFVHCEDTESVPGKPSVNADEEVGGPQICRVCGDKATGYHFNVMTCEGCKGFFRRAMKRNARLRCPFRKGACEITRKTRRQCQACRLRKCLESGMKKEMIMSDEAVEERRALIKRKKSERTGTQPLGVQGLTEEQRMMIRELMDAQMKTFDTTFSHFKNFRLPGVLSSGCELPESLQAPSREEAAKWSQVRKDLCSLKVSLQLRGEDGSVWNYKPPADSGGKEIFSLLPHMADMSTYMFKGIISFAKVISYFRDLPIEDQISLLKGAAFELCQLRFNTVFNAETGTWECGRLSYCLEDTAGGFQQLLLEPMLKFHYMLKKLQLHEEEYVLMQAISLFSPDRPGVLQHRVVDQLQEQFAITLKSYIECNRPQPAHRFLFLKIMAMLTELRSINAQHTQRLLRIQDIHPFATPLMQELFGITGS

The target is the same in experiment [17]. The experiment in a line: Human pregnane X receptor (PXR) activation by small molecules, qHTS assay (AID 1346985). Note: nearly all actives have a fitted effect of over 40% in size. The procedure, abridged:
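DPX-2 cells (HepG2 co-transfected with a PXR response element and a CYP3A4-promoter luciferase construct) were seeded at 2,000 per well, rested 5 hr at 37C, then exposed to DMSO-dissolved compounds for 24 hr. Activation was read as luciferase luminescence.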

Where “and” joins values, the source holds several entries; their conditions need not be identical. Identical values can stand only once. Inconclusive results are not listed. Some structures have more than one record in an assay (separate samples or runs), and their calls can disagree. Calls of active or inactive are those of the source. Unless noted, calls come from the whole dose curve; as a rule, active = well fitted curve in the direction sought with a large enough effect in the repeat runs; inconclusive = weak or mixed curves; inactive = no such curve, though single readings can be large; an effect the other way counts as inactive or inconclusive.
% is set by controls: 0 for no effect and ±100 for the full control effect.

Sequence of Cytochrome P450 2D6 (Homo sapiens) (P10635 whole entry, looked up): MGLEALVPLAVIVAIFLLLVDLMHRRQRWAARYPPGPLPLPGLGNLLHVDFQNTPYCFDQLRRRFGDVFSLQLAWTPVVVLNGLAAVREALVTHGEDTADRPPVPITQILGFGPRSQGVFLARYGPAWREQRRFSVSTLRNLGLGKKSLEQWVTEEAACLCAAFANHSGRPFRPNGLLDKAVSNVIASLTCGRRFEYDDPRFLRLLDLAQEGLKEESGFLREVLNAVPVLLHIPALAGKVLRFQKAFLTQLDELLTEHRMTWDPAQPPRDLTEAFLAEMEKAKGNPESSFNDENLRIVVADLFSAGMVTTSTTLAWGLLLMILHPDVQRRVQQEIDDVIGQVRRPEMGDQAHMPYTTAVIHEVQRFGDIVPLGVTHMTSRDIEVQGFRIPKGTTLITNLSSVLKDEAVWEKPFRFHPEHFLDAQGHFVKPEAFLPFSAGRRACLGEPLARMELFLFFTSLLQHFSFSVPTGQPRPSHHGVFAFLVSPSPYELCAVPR
Sequence of Cytochrome P450 3A4 (Homo sapiens) (P08684 whole entry, looked up): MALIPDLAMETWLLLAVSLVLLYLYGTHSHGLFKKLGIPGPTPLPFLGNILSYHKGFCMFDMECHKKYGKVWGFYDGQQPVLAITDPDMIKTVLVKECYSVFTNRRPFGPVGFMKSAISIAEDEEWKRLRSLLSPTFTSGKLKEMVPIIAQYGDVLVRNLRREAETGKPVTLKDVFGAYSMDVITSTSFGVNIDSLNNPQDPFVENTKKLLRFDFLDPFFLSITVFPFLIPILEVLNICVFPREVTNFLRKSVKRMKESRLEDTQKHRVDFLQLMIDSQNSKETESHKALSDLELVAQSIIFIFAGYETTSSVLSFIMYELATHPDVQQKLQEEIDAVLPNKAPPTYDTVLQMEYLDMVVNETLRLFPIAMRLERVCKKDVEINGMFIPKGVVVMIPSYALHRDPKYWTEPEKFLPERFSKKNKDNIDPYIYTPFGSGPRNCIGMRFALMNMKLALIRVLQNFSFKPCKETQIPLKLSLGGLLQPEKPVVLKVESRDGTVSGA
Sequence of Cytochrome P450 2C19 (Homo sapiens) (P33261 whole entry, looked up): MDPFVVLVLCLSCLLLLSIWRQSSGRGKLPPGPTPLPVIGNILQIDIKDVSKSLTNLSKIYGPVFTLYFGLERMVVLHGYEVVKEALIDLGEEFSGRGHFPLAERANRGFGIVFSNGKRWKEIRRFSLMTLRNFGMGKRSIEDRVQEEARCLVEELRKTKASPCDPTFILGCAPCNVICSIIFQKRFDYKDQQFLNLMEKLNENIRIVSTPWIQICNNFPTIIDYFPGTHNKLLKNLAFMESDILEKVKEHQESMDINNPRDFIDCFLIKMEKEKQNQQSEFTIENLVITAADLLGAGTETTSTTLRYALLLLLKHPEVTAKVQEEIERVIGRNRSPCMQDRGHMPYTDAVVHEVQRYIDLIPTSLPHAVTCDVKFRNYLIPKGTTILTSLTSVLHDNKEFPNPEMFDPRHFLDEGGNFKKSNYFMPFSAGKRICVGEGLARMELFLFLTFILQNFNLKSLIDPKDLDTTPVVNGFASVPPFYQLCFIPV
Sequence of Cytochrome P450 2C9 (Homo sapiens) (P11712 whole entry, looked up): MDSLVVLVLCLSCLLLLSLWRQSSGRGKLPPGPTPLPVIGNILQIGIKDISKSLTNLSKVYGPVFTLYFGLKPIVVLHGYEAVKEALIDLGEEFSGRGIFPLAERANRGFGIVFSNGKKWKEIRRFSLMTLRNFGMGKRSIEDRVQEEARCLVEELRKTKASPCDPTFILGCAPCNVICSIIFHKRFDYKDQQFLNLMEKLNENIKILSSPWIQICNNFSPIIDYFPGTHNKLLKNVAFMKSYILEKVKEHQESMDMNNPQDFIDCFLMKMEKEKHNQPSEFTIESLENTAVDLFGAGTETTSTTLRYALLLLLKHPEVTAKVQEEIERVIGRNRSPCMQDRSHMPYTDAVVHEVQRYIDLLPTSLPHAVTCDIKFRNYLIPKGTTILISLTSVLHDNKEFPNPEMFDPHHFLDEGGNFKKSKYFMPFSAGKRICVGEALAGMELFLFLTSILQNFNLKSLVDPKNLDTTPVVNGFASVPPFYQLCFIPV

Turning to `CNC(=O)Oc1cccc2c1OC(C)(C)O2`, the Potency entry in [1], in experiment [2], in [3], in [7] and in experiment [10] was “inactive” throughout. In addition, the Potency is 1.65 µM (active) and 356 nM (active) in experiment [4]; 826 nM (active) and 224 nM (active) in experiment [5]; 10.4 µM (active) and 5.03 µM (active) in experiment [6]; 36.9 µM (active) and 71 µM (active) in experiment [8]; 35.6 µM (active) in experiment [9].
`Nc1ccc(-c2ccccc2)cc1`: the Potency in experiment [11] was 56 µM (active) and inactive; in experiment [3] it was 28.1 µM (active) and 30.6 µM (active); in experiment [7], 35.6 µM (active); in [8], 11.6 µM (active) and 11.2 µM (active); in experiment [12], 13 µM (active) and 12.6 µM (active); in experiment [9], 1.83 µM (active) and 6.33 µM (active). For the same molecule, the Potency in experiment [13] was 6.5 µM (active) and 20 µM (active). Further, the Potency entry in [1], in experiment [2], in experiment [4], in experiment [5], in experiment [6] and in [10] was “inactive” throughout.
As to `CC(O)CCO` (stereo unspecified), the Potency result in experiment [1], in experiment [2], in [3], in experiment [14], in experiment [4] and in experiment [5] was “inactive” throughout. Also, the Potency result in [6], in [12], in experiment [9] and in experiment [10] was “inactive” throughout. Further, the Potency in experiment [7] is 32 µM (active) and inactive; in experiment [8] it was “inactive and 71 µM (active)”.
Consider `O=C(NC(=O)c1c(F)cccc1F)Nc1ccc(Cl)cc1`, for which the Potency entry in experiment [11], in [1], in [2], in experiment [4], in experiment [5] and in experiment [6] was “inactive” throughout. Further, the Potency result in experiment [7], in [8], in [12], in experiment [10] and in experiment [13] was “inactive” throughout. For the same molecule, the Potency in [3] is 2.44 µM (active) and inactive; in experiment [9], 35.6 µM (active).
As for `Cc1cccc(N)c1N`, the Potency entry in experiment [11], in experiment [1], in [2], in experiment [14], in [4] and in experiment [5] was “inactive” each time. The Potency result in [6] and in experiment [10] was “inactive” in each case. Further, the Potency in experiment [3] is 26.4 µM (active) and 54.5 µM (active); in [7], 61.2 µM (active) and 17.8 µM (active); in experiment [8], 38.6 µM (active) and 35.6 µM (active); in experiment [12] it was 34.4 µM (active) and 35.6 µM (active); in experiment [9] it was 7.7 µM (active) and 14.2 µM (active); in experiment [13], 3.86 µM (active) and 11.2 µM (active).
As to `COc1ccc(C(CN(C)C)C2(O)CCCCC2)cc1` (stereo unspecified), the Potency entry in experiment [1], in [2], in experiment [3] and in [10] was “inactive” throughout. Besides, the max activation in [15] is -0.342% (inactive). Also, the outcome in [16] and in experiment [17] was inactive.
For the molecule `c1ccc(P(c2ccccc2)c2ccccc2)cc1`, the Potency entry in experiment [11], in [1], in experiment [2], in experiment [14], in experiment [4] and in experiment [5] was “inactive” throughout. Further, the Potency entry in experiment [6], in [9] and in experiment [13] was “inactive” throughout. Further, the Potency was 55.5 µM (active) and 30.6 µM (active) in [3]; 10.2 µM (active) and 7.1 µM (active) in [8]; 12.9 µM (active) and 7.96 µM (active) in experiment [12].

For the origin of these results see PubChem BioAssay (Tox21).
